# Test results reported in PubChem BioAssay AID1376 (SRMLSC, 2008).
# The campaign covered roughly 220,000 compounds. About 530 (0.24%) were called active. Cut-off read from the data, not from the text of the source: active = inhibition above about 13%; inconclusive = no clear call, values can overlap the other calls; inactive = below that. For the sample, actives were picked, then their nearest neighbours and some compounds at random. Potency and affinity values are given separately.
# Biological target: Bifunctional protein GlmU (Mycobacterium tuberculosis (strain ATCC 25618 / H37Rv)) (UniProt P9WMN3)
# Sequence (P9WMN3 whole entry, looked up): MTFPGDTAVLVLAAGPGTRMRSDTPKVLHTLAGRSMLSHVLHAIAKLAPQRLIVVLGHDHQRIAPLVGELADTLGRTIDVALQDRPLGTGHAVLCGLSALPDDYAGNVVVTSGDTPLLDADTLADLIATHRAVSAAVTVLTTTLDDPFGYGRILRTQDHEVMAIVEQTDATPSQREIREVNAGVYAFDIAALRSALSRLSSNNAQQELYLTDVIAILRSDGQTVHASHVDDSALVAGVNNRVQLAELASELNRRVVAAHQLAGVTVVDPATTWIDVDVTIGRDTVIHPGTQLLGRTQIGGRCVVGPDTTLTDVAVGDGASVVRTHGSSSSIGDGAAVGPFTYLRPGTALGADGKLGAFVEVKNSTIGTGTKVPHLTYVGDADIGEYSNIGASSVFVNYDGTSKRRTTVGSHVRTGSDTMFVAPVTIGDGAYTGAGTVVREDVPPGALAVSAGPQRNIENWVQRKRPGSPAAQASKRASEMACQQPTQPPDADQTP
# Experiment: inhibition of mycobacterial GlmU enzyme – biochemical, glucosamine-1-phosphate acetyltransferase (AID 1376);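 note: 0% = complete reaction with vehicle and 100% = reaction without substrate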
# Conditions: M. tuberculosis GlmU acetyltransferase enzyme assay; stronger effect = higher value;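 tested at 30 µM in the primary screen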
row,Compound,inhibition
1,Cc1nnc(SCC(=O)Nc2cc(-c3cc(C)c(C)cc3C)nn2-c2ccccc2)s1,-5.02% (inactive)
2,COC(=O)C(C(=O)OC)c1ncccc1[N+](=O)[O-],3.41% (inactive)
3,Cc1ccc(C(=O)/C=C/Nc2ccc(S(=O)(=O)Nc3onc(C)c3C)cc2)cc1,14.2% (active)
4,O=C1S/C(=C\C=C\c2ccco2)C(=O)N1c1ccc(O)cc1,11.9% (inactive)
5,C=CCN1C(=NC(=O)CCC(=O)O)SC2CS(=O)(=O)CC21 (stereo not drawn),0.93% (inactive)
6,Cc1cc(N2CCN(C(=O)c3ccco3)CC2)n2nc(-c3cccc(F)c3)cc2n1,-0.85% (inactive)
7,COC(=O)CCSC(=S)N1CCOCC1,-0.58% (inactive)
8,Cc1ccccc1OCc1nc(C#N)c(N2CCCC2)o1,-2.21% (inactive)
9,CSc1nc2ncc(C#N)cn2n1,-5.13% (inactive)
10,Cc1cc2ccccc2c(=O)n1CC(=O)NCC(=O)N1CCN(c2ccccc2F)CC1,-1.95% (inactive)
11,O=C(Cc1c[nH]c2ccccc12)Nc1nccs1,3.72% (inactive)
12,O=C(O)c1ccccc1-c1ccccc1C(=O)Nc1cccc(Br)c1,0.35% (inactive)
13,S=c1[nH]nc(COc2cccc(Cl)c2)n1Cc1ccccc1,2.34% (inactive)
14,CCOC(=O)c1cnc(-n2nc(C)cc2C)nc1Oc1ccc(C(=O)OC)cc1,-2.28% (inactive)
15,CCCCOC(=O)CSc1nc2ccccc2o1,6.41% (inactive)
16,c1ccc(CSc2ccc(-c3cccnc3)nn2)cc1,-0.08% (inactive)
17,COc1cccc(N2CCN(C(=O)NC3CCCCC3)CC2)c1,-5.07% (inactive)
18,COc1ccc(N2C(=O)CC(N(C)CCc3ccc(OC)c(OC)c3)C2=O)cc1 (stereo not drawn),-4.91% (inactive)
19,Nc1nonc1C(=O)N/N=C/c1ccc(-c2ccc(Cl)c(C(=O)O)c2)o1,5.31% (inactive)
20,CCCCn1c(SCC(=O)NCc2ccco2)nc2ccc(N3CCOCC3)cc2c1=O,5.76% (inactive)
21,CCC(=O)N1CCc2cc(Br)cc(S(=O)(=O)CCC(=O)N(CC)CC)c21,-2.77% (inactive)
22,O=S1(=O)c2ccccc2N=NN1Cc1cc(Cl)cc(Cl)c1,3.2% (inactive)
23,COc1ccc(C(=O)NC(=S)NC(C)(C)C)cc1Br,-2.26% (inactive)
24,CC(C)(CN=C1NS(=O)(=O)c2ccccc21)CNC(=O)CN1C(=O)c2ccccc2C1=O,0.96% (inactive)
25,Cc1ccccc1C(=O)NNC(=S)NC(=O)c1cccnc1,4.43% (inactive)

row,Compound,inhibition
1,CCn1c(=O)c2c(nc3n2CCN3c2ccccc2)n(C)c1=O,-6.14% (inactive)
2,COc1ccc(C(=O)N/N=C(\C)c2ccc3c(c2)C2C=CCC2C(c2ccccc2)N3)cc1 (stereo not drawn),7.99% (inactive)
3,COc1ccc(C(c2c(O)nc[nH]c2=O)c2c(O)nc[nH]c2=O)cc1,0.27% (inactive)
4,COc1cc(C(=O)O/N=C(\N)c2ccccn2)cc(OC)c1OC,13.3% (active)
5,Cc1nn(Cc2ccccc2)c(=O)n1N(C)c1ncc(C(F)(F)F)cc1Cl,-3.42% (inactive)
6,Cc1ccc(S(=O)(=O)N2CCCOC2CNC(=O)C(=O)NC2CCCCC2)cc1 (stereo not drawn),-5.78% (inactive)
7,c1cc2nncn2nc1N1CCCC1,-1.89% (inactive)
8,CCCCN(CC(=O)NCc1ccc(F)cc1)C(=O)c1ccco1,-1.73% (inactive)
9,O=c1cc(O)c2c(=O)n(-c3ccccc3)c3c(c2o1)CCCCCC3,0.45% (inactive)
10,Cc1ccc(OCc2ccc(C(=O)Nc3nc4ccccc4n3Cc3ccccc3)o2)c([N+](=O)[O-])c1,-4.38% (inactive)
11,CNc1nc(C)nc(-n2nc(C)cc2C)n1,13.6% (active)
12,N#CC12CCCCC1CC1CCCCC1(C#N)N2CCO (stereo not drawn),0.23% (inactive)
13,Cc1ccc(C=C2C(=O)c3ccccc3C2=O)o1,2.45% (inactive)
14,Cc1cc(Cl)ccc1OCC(=O)OCC(=O)Nc1ccc(F)c([N+](=O)[O-])c1,4.62% (inactive)
15,CCc1ccc2[nH]c(=O)c(CN(CCN(CC)CC)C(=O)NC3CCCCC3)cc2c1,-7.06% (inactive)
16,Cc1noc(C)c1COC(=O)C(c1ccccc1)c1ccccc1,-2.73% (inactive)
17,COc1ccc(Cl)cc1NC(=O)NC(C)c1ccncc1 (stereo not drawn),13% (active)
18,Cc1cc(C)c(NC2=NS(=O)(=O)c3ccccc32)c(C)c1,0.24% (inactive)
19,COc1ccc(/C=C/C(=O)Nc2nnc(C(C)C)s2)cc1OC,4.06% (inactive)
20,COc1ccccc1C1=NN(C2=NN=C(N)Cc3ncnn32)C(O)(C(F)(F)F)C1 (stereo not drawn),-7.53% (inactive)
21,Nc1cc2nc3ccccc3nc2cc1N,1.38% (inactive)
22,COc1ccc(S(=O)(=O)NC2CC(C)(C)NC(C)(C)C2)c(C)c1C,13.6% (active)
23,Cn1c(=O)c(C(=O)Nc2ncccc2O)c(O)c2ccccc21,2.25% (inactive)
24,Cc1cc(N2CCC(C(=O)NC3CCCCC3)CC2)nc(-c2ccccc2)n1,13.9% (active)
25,CC(=O)Nc1cccc(NC(=O)c2ccc([N+](=O)[O-])cc2Cl)c1,-7.61% (inactive)

row,Compound,inhibition
1,CCn1c2ccccc2c2nc3cc(C(=O)O)ccc3nc21,1.61% (inactive)
2,CC(NC(=O)CSC(=S)N(C)C)C12CC3CC(CC(C3)C1)C2 (stereo not drawn),2.22% (inactive)
3,CC12CCC(C(=O)NCc3ccccc3)(OC1=O)C2(C)C (stereo not drawn),1.44% (inactive)
4,CCOC(=O)c1c(C2CC2)csc1NC(=O)COC(=O)c1cnc(Cl)c(Cl)c1,4.42% (inactive)
5,Cc1nn(Cc2c(F)cccc2Cl)c(C)c1NC(=O)C1CC1,1.68% (inactive)
6,CCc1nnc(NC(=O)c2cccc(S(=O)(=O)N3CC(c4ccccc4)CC3=O)c2)s1 (stereo not drawn),5.84% (inactive)
7,C=CCn1c(COc2ccccc2)nnc1SCC(=O)Nc1ccc(S(N)(=O)=O)cc1,0.44% (inactive)
8,Cc1ccc(-n2ncc(C(=O)NCc3ccc4c(c3)OCO4)c2NC(=O)c2ccco2)cc1C,6.03% (inactive)
9,CC1=Nc2ccccc2/C1=C/c1c(N)n2c(S(=O)(=O)C(C)C)nsc2nc1=O,6.27% (inactive)
10,COc1cc(/C=C2\SC(=Nc3ccc(O)cc3)NC2=O)cc(OC)c1O,69.2% (active)
11,CCCS(=O)(=O)Nc1cccc(-c2nc3cccnc3s2)c1,3.55% (inactive)
12,Cc1cccc(-c2c3c(=O)n(C)c(=O)n(C)c3c3cccnn23)c1,-0.55% (inactive)
13,O=C1NC(=S)S/C1=C\c1coc2ccccc2c1=O,5.72% (inactive)
14,Cc1ccc(NS(=O)(=O)c2ccc(C3CCCCC3)cc2)cc1,-5.89% (inactive)
15,O=[n+]1c2c(n([O-])c3c1CCC3)CCCC2,-2.34% (inactive)
16,OCCC1CN(Cc2cccn2-c2nccs2)CCN1C1CCCCC1 (stereo not drawn),-4.98% (inactive)
17,O=C(O)c1cc(S(=O)(=O)Nc2ccc(N3CCCCC3)cc2)ccc1Cl,14.1% (active)
18,CCC(C)(C)NC(=O)C(c1ccc(OC)cc1)N(CC1CCCO1)C(=O)CCC(=O)Nc1cc(C)on1 (stereo not drawn),5.67% (inactive)
19,O=C(NCc1ccccc1)c1c(O)c2cccc3c2n(c1=O)CCC3,-6.36% (inactive)
20,O=C(O)c1cc([N+](=O)[O-])ccc1C(=O)Nc1ccccc1,0.35% (inactive)
21,O=C1NC(=Nc2ccc(O)cc2)S/C1=C\C=C\c1ccco1,3.62% (inactive)
22,O=C(c1cccc(F)c1)N1CCN(Cc2c[nH]c3ccccc23)CC1,15% (active)
23,COCCNc1nc(SCc2ccccc2)nc2sc3c(c12)CCC3,-0.26% (inactive)
24,O=C(O)c1cc2nccc(-c3ccco3)n2n1,3.14% (inactive)
25,O=C(N/N=C/C=C/c1ccc(Br)cc1)C(O)c1ccccc1 (stereo not drawn),-4.11% (inactive)

row,Compound,inhibition
1,Cc1coc(NC(=O)CSc2nc(-c3ccncc3)cc(C(F)(F)F)c2C#N)n1,-2.15% (inactive)
2,CCn1c(Cc2ccccc2)nnc1SCc1cccc(C(=O)O)c1,1.34% (inactive)
3,O=c1sc(Nc2ccccc2)nc2ccccc12,4.04% (inactive)
4,O=C(O)C1C2C=CC(C3CC23)C1C(=O)O (stereo not drawn),1.12% (inactive)
5,O=C(/C=C/c1ccco1)NC(=S)Nc1cc(-c2nc3ccccc3s2)ccc1Cl,13% (active)
6,CCC(=O)Nc1ccc(Oc2ccc3c(c2)C(=O)N(c2ccc(O)cc2)C3=O)cc1,2.87% (inactive)
7,CCC(C)OC(=O)C[N+](C)(C)CCOC1CC2CCC1(C)C2(C)C (stereo not drawn),-2.89% (inactive)
8,COc1ccc(C(C(=O)NC(C)(C)C)N(Cc2ccc(C)cc2)C(=O)CCC(=O)Nc2cc(C)on2)cc1 (stereo not drawn),5.39% (inactive)
9,Cc1cc(C=O)c(C)n1-c1cccc(C(=O)O)c1,6.93% (inactive)
10,CCn1cc(CNCc2cn[nH]c2-c2cc3ccccc3o2)cn1,1.28% (inactive)
11,COC(=O)c1ccccc1NC(=O)N1CCN(c2ccccc2)CC1,-3.35% (inactive)
12,N#Cc1cc(N)ccc1-n1cccc1,13.7% (active)
13,CN(C(=O)COC(=O)c1n[nH]c2ccccc12)c1ccccc1,-0.77% (inactive)
14,COc1ccc(C(=O)Nc2ccc([N+](=O)[O-])cn2)c(OC)c1,0.14% (inactive)
15,CCS(=O)(=O)N1CCC(C(=O)N2CCN(Cc3ccccc3)CC2)CC1,-4.26% (inactive)
16,COc1ccc(C(=O)Cc2ccc(OC)c(OC)c2)c(OC)c1,14.1% (active)
17,COC(=O)CCN(C(=O)c1cccc([N+](=O)[O-])c1)c1ccccn1,2.81% (inactive)
18,O=C(Cn1cnc2ccccc2c1=O)N1CCN(c2ccccc2)CC1,5.67% (inactive)
19,COc1ccccc1N1CCN(C(=O)/C=C/c2c(Cl)nc3ccccn23)CC1,1.7% (inactive)
20,COc1ccc(N=c2ssnc2Cl)cc1,5.49% (inactive)
21,CC/C(=N/NS(=O)(=O)c1ccc(Cl)cc1)c1ccc(O)cc1,2.54% (inactive)
22,CCCNCc1cc(Br)ccc1OCC(=O)NCCc1ccccc1,0.38% (inactive)
23,Cc1cccc(NC(=O)CN2C(=O)S/C(=C\c3ccc(-c4cccc(C(=O)O)c4C)o3)C2=O)c1,5.54% (inactive)
